Bim-Mcl-1 – inhibitors of Bim peptide binding to Mcl-1, primary screen, biochemical, bead-based flow cytometry, multiplex; Induced myeloid leukemia cell differentiation protein Mcl-1 (Homo sapiens), Q07820; Bim peptide-Mcl-1 binding; hit rate 0.1% among 190,000; inhibition, % at 10 µM; AID 1009, 2008; in the data active = inhibition above about 40%
Target sequence (Q07820 whole entry, looked up): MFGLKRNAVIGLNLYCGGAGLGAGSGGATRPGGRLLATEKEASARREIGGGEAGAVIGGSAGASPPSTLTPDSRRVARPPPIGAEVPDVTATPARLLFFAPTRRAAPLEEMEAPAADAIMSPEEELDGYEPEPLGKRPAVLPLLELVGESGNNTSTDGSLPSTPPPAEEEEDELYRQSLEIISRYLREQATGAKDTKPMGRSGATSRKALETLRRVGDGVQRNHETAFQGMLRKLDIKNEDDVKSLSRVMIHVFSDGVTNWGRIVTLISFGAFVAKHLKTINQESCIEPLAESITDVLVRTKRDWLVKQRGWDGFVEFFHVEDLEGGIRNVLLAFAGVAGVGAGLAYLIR
MCL1-BIM inh – inhibitors of MCL1 binding to BIM-BH3, primary screen, biochemical, fluorescence polarization. Induced myeloid leukemia cell differentiation protein Mcl-1 (Homo sapiens), Q07820. AID 2057, 2009. hit rate 0.68% among 320,000. GST-MCL1 / FITC-Bim-BH3 fluorescence polarization. inhibition, % at 10.9 µM;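 active = inhibition above the mean inhibition of all tested compounds plus 3 SD, set per campaign, cut at about 40% in these data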;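 note: higher means more loss of mP so more displacement of Bim peptide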
Mcl1-Noxa inh – Mcl-1/Noxa binding inhibitors, primary screen, biochemical, TR-FRET, 1536-well; inhibition, % at 21.7 µM; hit rate 1.5% among 220,000; Induced myeloid leukemia cell differentiation protein Mcl-1 (Homo sapiens), Q07820; TR-FRET Mcl-1/Noxa peptide binding, 2 h; AID 1022, 2008;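 active = compounds that cut the protein-peptide binding signal by more than 50% relative to plate controls in a single-dose test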;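 note: His-tagged Mcl-1 with rhodamine Noxa BH3 peptide and terbium anti-His antibody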
Mcl1-Bid inh – Mcl-1/Bid binding inhibitors, primary screen, biochemical, TR-FRET, 1536-well; Induced myeloid leukemia cell differentiation protein Mcl-1 (Homo sapiens), Q07820; TR-FRET Mcl-1/Bid-Dy647 peptide binding; inhibition, % at 21.7 µM; hit rate 0.97% among 220,000;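 active = compounds that cut the binding signal by more than half at the single screening dose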;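 note: His-tagged Mcl-1 with europium anti-His antibody binding Bid BH3 peptide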
14-3-3 Bad inh – inhibitors of 14-3-3 zeta/Bad binding, primary screen, biochemical, TR-FRET, bovine 14-3-3 zeta | 14-3-3 protein zeta/delta (Bos taurus), P63103 | inhibition, % at 21.7 µM | hit rate 0.71% among 220,000 | TR-FRET 14-3-3zeta/Dy647-pBad peptide displacement, 1 h | AID 781, 2007;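 active = inhibition above about 70%, limit read from the data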
Target sequence (P63103 whole entry, looked up): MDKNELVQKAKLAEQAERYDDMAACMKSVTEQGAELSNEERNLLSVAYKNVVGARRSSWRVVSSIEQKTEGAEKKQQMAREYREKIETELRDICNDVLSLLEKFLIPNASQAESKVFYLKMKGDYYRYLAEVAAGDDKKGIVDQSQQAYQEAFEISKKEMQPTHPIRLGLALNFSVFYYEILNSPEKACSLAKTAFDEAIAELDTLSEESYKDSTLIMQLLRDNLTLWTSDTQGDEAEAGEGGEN
Large screens that a line does not name were inactive; [ ] = another dose, or the depositor's remark. Shown are actives, neighbours in structure and some others; about 2.5% of the full set was active somewhere.

O=C(O)c1cc(N/N=C/c2ccc(N3CCOCC3)s2)ccc1Cl	Mcl1-Noxa inh 86
CCOc1ccccc1CNc1ccc(O)cc1	Mcl1-Noxa inh 72 (no result: MCL1-BIM inh)
CC(C)CN(C(=O)CCC(=O)OCC(=O)N(C)c1ccccc1)c1c(N)n(CC(C)C)c(=O)[nH]c1=O	none (no result: Bim-Mcl-1, Mcl1-Noxa inh, Mcl1-Bid inh, 14-3-3 Bad inh)
CCOC(=O)c1sc2nc3c(SCC(=O)O)cc(C(=O)c4cc(F)ccc4O)cn3c(=O)c2c1C	Mcl1-Noxa inh 85.7
Cc1ccc(C(=O)COC(=O)CNC(=O)Cc2ccccc2)cc1[N+](=O)[O-]	none
Cc1ncc(CO)c(/C=N/Nc2ccc(C(F)(F)F)cn2)c1O	MCL1-BIM inh 43 (no result: Bim-Mcl-1, Mcl1-Noxa inh, Mcl1-Bid inh, 14-3-3 Bad inh)
COc1cccc([C@@H]2Oc3ccc(OC)cc3C(=O)[C@H]2OC(=O)N[C@H](C)C2CCCCC2)c1	none
COc1ccc(/C=C/C(=O)Nc2ccncc2)cc1OC	none
Oc1ccccc1C1CC(c2cccs2)=NC(c2ccc(Cl)cc2)N1 (stereo not given)	none
Cn1cc(/C=C(\C#N)C(=O)Nc2cccc([N+](=O)[O-])c2)c2ccccc21	Mcl1-Bid inh 51.9
O=C(NCc1ccncc1)C(=O)Nc1nc(C23CC4CC(CC(C4)C2)C3)cs1	none
COc1ccc(CN2CCN(C(=O)c3ccco3)CC2)cc1OC	none
COc1cccc2c(=O)c(C/C=C(/C)Cl)c(C)[nH]c12	Mcl1-Bid inh 92
Oc1ccc(NCc2ccccc2OCc2ccccc2F)cc1	none
O=[N+]([O-])c1cc(-c2ccc(/C=N/c3nc4ccccn4c3-c3ccco3)o2)ccc1Cl	Mcl1-Noxa inh 65, Mcl1-Bid inh 65
COc1ccccc1C(=O)COC(=O)c1ccc(-n2cnnn2)cc1	none (no result: Bim-Mcl-1, Mcl1-Noxa inh, Mcl1-Bid inh, 14-3-3 Bad inh)
COc1ccc(CC(=O)n2nc(-c3ccccc3)nc2NCc2ccco2)cc1	14-3-3 Bad inh 78.0
O=C(CSc1ccc2ccccc2c1)N1CCN(c2ccc(O)cc2)CC1	Mcl1-Noxa inh 60 (no result: Bim-Mcl-1)
O=C(COC(=O)c1ccco1)Nc1ccccc1[N+](=O)[O-]	none
CCC(C)C(NC(=O)c1ccccc1NC(=O)c1ccco1)C(=O)NNC(=O)c1ccncc1 (stereo not given)	none (no result: Bim-Mcl-1)
CCOc1cc(N2CCOCC2)c(OCC)cc1NC(=O)CN1CCc2ccccc2C1	Mcl1-Bid inh 93
O=C(COc1cccc2c1CCN(Cc1ccc(Br)cc1)C2=O)NCc1ccco1	Mcl1-Bid inh 95
CNc1sc(C(=O)c2cccs2)c(N)c1-c1nc2ccccc2s1	Mcl1-Noxa inh 56
O=C(Nc1cccc(F)c1)C1CCN(S(=O)(=O)c2cnc[nH]2)CC1	none (no result: Bim-Mcl-1, Mcl1-Noxa inh, Mcl1-Bid inh, 14-3-3 Bad inh)
CCCCCC(=O)Nc1ccc(N2CCN(C(=O)c3ccccc3)CC2)cc1	14-3-3 Bad inh 82
C=CCc1ccccc1OCC(O)CN(C(C)C)C(C)C (stereo not given)	14-3-3 Bad inh 71
COc1ccc(-n2nc3cc(C)c(N)c(Br)c3n2)cc1	Mcl1-Noxa inh 89
CCC(CC)=N/N=C/c1c(O)n(CC)c2cc(C3=NNC(=O)CC3)ccc12	Mcl1-Bid inh 66
O=C(/C=C/c1ccc(F)cc1)c1cc(Br)ccc1O	none (no result: Bim-Mcl-1)
CCOc1cc(CNc2ccc(N3CCCC3)cc2)cc(Cl)c1OC	Mcl1-Noxa inh 76
COc1cc(CC(CC(=O)O)CC(C)OCc2ccccc2)cc(OC)c1 (stereo not given)	none
CCCCCCC(=O)Nc1ccc(C(=O)N2CCCC2)cc1	none
CC(=O)c1c(C)[nH]c(C(=O)CSc2ncnc3sc(-c4ccccc4)cc23)c1C	none
Cc1ccc(-n2nc3cc(C)c(N)cc3n2)cc1	Mcl1-Noxa inh 90
CCCc1cc(=O)n(-c2nc3ccccc3s2)[nH]1	none (no result: Bim-Mcl-1)
Cc1ccc(N2NC(=O)/C(=C/c3ccc(-c4ccc(Cl)c(C(=O)O)c4)o3)C2=O)cc1	none
O=C(CCc1ccc(S(=O)(=O)N2CCOCC2)cc1)N/N=C/c1ccc(F)cc1F	none
O=c1c2ccccc2ncn1-c1ccccc1F	none
CCOC(=O)c1sc2nc(NC(=O)COc3ccccc3)sc2c1C	Mcl1-Noxa inh 55
O=C(CN1CCN(C(=O)c2ccco2)CC1)Nc1c2c(nc3c1CCC3)CCCC2	Mcl1-Bid inh 51 (no result: MCL1-BIM inh)
CCOc1ccc(CNc2ccc(N3CCCC3)cc2)cc1	Mcl1-Noxa inh 66
O=C(Nc1cccc(-c2nc3cccnc3s2)c1)C1c2ccccc2Oc2ccccc21	14-3-3 Bad inh 91 (no result: MCL1-BIM inh)
CCN(c1ccc(NC(=O)COC(=O)c2ccc(C)c(S(=O)(=O)N3CCOCC3)c2)cc1)C(C)C	Mcl1-Noxa inh 74
COc1cc(/C=C2/SC(N)=NC2=O)ccc1Oc1ccc([N+](=O)[O-])cc1[N+](=O)[O-]	Mcl1-Noxa inh 60, Mcl1-Bid inh 67
COCOc1ccc(-c2cc(=O)c3c(O)cc(OCOC)cc3o2)cc1	none (no result: Bim-Mcl-1, Mcl1-Noxa inh, Mcl1-Bid inh, 14-3-3 Bad inh)
O=C(/C=C/Nc1ccc(F)c(Cl)c1)c1ccco1	none
OCCCNC(=S)Nc1ccc2nc(-c3ccccn3)c(-c3ccccn3)nc2c1	MCL1-BIM inh 43
CN(C)CCCNCC(=O)Nc1ccccc1N1CCOCC1	Mcl1-Bid inh 61.6
Cc1cc(=O)n2[nH]c(-c3ccc(F)cc3)cc2n1	none
CCN(CC)CCCNc1nc(C)cc(COC)c1C#N	none
COC(=O)NC1CCC(CC2CCC(NC(=O)OC)CC2)CC1 (stereo not given)	none
O=C(COC(=O)c1cc[n+]([O-])cc1)NCc1ccccc1Cl	Mcl1-Noxa inh 71.6
CC1=C(C#N)C(=O)NC(=O)/C1=C\c1ccc(-c2ccc(C)cc2[N+](=O)[O-])o1	Mcl1-Noxa inh 95, Mcl1-Bid inh 75 (no result: MCL1-BIM inh)
Cc1ccc2c(c1)c(C1=NC(=S)NC1=O)c(O)n2C	Mcl1-Noxa inh 55
COC(=O)c1ccc(NC(=O)CSCc2ccc(C)cc2)cc1	none
COc1ccc(NC(=O)c2cccc(N3C(=O)c4cccc([N+](=O)[O-])c4C3=O)c2)cc1	none (no result: Bim-Mcl-1, Mcl1-Noxa inh, Mcl1-Bid inh, 14-3-3 Bad inh)
O=C(NCc1ccccc1)C(=O)Nc1nc(C23CC4CC(CC(C4)C2)C3)cs1	Bim-Mcl-1 83
CCOC(=O)c1sc2nc3c(SCC(=O)O)cc(C(=O)c4ccccc4O)cn3c(=O)c2c1C	Mcl1-Noxa inh 65.9
CS(=O)(=O)n1nc(-c2ccc(Cl)cc2)nc1N	none
O=C(CN1CCN(C(=O)c2ccco2)CC1)Nc1ccccc1	none (no result: Bim-Mcl-1, Mcl1-Noxa inh, Mcl1-Bid inh, 14-3-3 Bad inh)
CCNC(=S)N1CCC(C(=O)c2ccc(Cl)cc2)CC1	none (no result: Bim-Mcl-1, Mcl1-Noxa inh, Mcl1-Bid inh, 14-3-3 Bad inh)
CCOC(=O)N1CCC(=NNc2ccnc3cc(Cl)ccc23)CC1	none
CCOc1ccccc1OCC(=O)NC1CCCCC1	none
Fc1ccc(Cn2nnnc2CN2CCN(C3CCCC3)CC2)cc1	14-3-3 Bad inh 78
Cc1cccc(C(=O)NC(=S)NNC(=O)c2cccs2)c1	none
CSc1c(CC(=O)Nc2ccccc2C(F)(F)F)n(Cc2ccccc2)c2ccccc12	Mcl1-Bid inh 58

Screening data (PubChem)
